As usually defined, the inhibition is the relative decrease from the control value, in per cent.

Out of some 290,000 compounds screened, about 27,000 (9.3%) were called active. No stated cut-off is given here; in the data, active means inhibition mostly above about 28% (no sharp cut-off); inactive means mostly below about 43%. Many of the other results were omitted from the sample, so actives are more common in it than they were.

This assay can be described thus: A qHTS for Small Molecule Inhibitors of Shiga Toxin. Further: 0% is about no effect. Conditions: Vero cells, Shiga toxin protein synthesis inhibition reporter; at 38.7 µM, active compounds read high. (In general: In qHTS, concentration-response curves come from the screen itself.)
Turning to `CC(=O)Nc1ccc(NC(=O)CSc2ncnc3c2cnn3Cc2ccccc2)cc1`, the inhibition is 3.21% (inactive).
For the compound `O=C(CCS(=O)(=O)c1ccccc1)NC1CCCC1`, the inhibition was 55.4% (active).
For the compound `CCOc1ccc(OCC)c(-c2c(=O)n(OCc3ccc(Cl)cc3)c3ccccc3[n+]2[O-])c1`, the inhibition is 10.2% (inactive).
Turning to `O=C(N/N=C/c1cccnc1)c1ccc(NC(=O)c2ccc(F)cc2)cc1`, the inhibition is 12.4% (inactive).
Take `CCOC(=O)C1=C(CCc2ccccc2)NC(=O)NC1c1ccc2ccccc2c1` (configuration not stated): the inhibition was 2.87% (inactive).
Consider `Clc1c(OCCCn2ccnc2)ccc2ccccc12`, for which the inhibition is 17.6% (inactive).
Consider `O=c1[nH]c(-c2cccs2)nc2ccccc12`, for which the inhibition is 32.8% (inactive).
As to `O=C(NCc1ccccc1)c1ccc(S(=O)(=O)Nc2cccc(C(F)(F)F)c2)cc1`, the inhibition is -3.31% (inactive).
For `CCc1cccc(NC(=O)CCNS(=O)(=O)c2cccc3nonc23)c1`, the inhibition was -3.23% (inactive).
As for `CN(C(=O)c1cccc([N+](=O)[O-])c1)c1ccccc1C(=O)NCc1ccccc1`, the inhibition is -10.6% (inactive).
For the compound `Cc1ccc2c(CC(=O)NCc3cccs3)coc2c1`, the inhibition is 77.5% (active).
`O=C(N/N=C\c1cccnc1)c1cc(-c2ccccc2)nc2c(Cl)cccc12`: the inhibition is -27% (inactive).
On to `Clc1cccc(Cl)c1OCCOCCNCc1ccccc1`, for which the inhibition is 1.14% (inactive).
In the case of `O=C(Nc1ccc(S(=O)(=O)Nc2nccs2)cc1)c1cccc(S(=O)(=O)N2CCOCC2)c1` it was -3.68% (inactive).
On to `O=C(CC1Nc2ccccc2NC1=O)Nc1ccccc1NC(=O)CC1Nc2ccccc2NC1=O` (configuration not stated), for which the inhibition is 73.6% (active).
Consider `Cc1ccc(-c2csc(N(Cc3ccco3)C(=O)c3cccs3)n2)cc1`, for which the inhibition is 18.8% (inactive).
As to `CCOC(=O)c1c(NC(=O)c2ccc(S(=O)(=O)N(C)CC3CCCO3)cc2)sc2c1CC(C)(C)NC2(C)C` (configuration not stated), the inhibition was -9.62% (inactive).
For `COc1ccc(NC(=O)CCNC(=O)Cn2cnc3sc4c(c3c2=O)CCCC4)cc1OC`, the inhibition was 7.2% (inactive).
With `Cc1ccnc(NC(=O)c2ccc(Cl)c([N+](=O)[O-])c2)c1`, the inhibition was 50.2% (active).
In the case of `COc1ccc(NC(=O)CCS(=O)(=O)c2cc3c(cc2Cl)NC(=O)CO3)cc1OC` it was -4.27% (inactive).
As for `FC(F)(F)c1ccnc(Oc2ccc(C3=NCCS3)cc2)c1`, the inhibition is 64.7% (active).
For the compound `Cc1ccc(SCC(=O)Nc2ccc3c(c2)OCCO3)cc1`, the inhibition is 77.1% (active).
As to `CC(C)C(=O)Nc1cccc(NC(=O)c2ccc([N+](=O)[O-])cc2Cl)c1`, the inhibition is 16.6% (inactive).
With `CCCCCc1ccc(-c2cn(Cc3ccc4ccccc4c3)nn2)cc1`, the inhibition is -7.01% (inactive).
Regarding `O=C(CSc1ccc(-c2ccccc2)nn1)NCC1CCCO1` (configuration not stated), the inhibition is 20.8% (inactive).
Consider `O=C(CN(C(=O)c1nsc(Cl)c1Cl)c1cccc(F)c1)NC1CCCC1`, for which the inhibition was -1.89% (inactive).
In the case of `Cc1ccc(C(CNC(=O)Nc2ccccc2)N2CCN(C)CC2)cc1` (configuration not stated) it was -3.91% (inactive); in that of `O=[N+]([O-])c1cc(C(F)(F)F)ccc1NN=C1CCCC1`, 9.47% (inactive); in that of `O=C(NC1CCCC1)c1ccc(Br)s1`, 30.7% (inactive).
In the case of `Cc1ccc(SCCSc2ncccn2)cc1`, the inhibition was 38.6% (active).
In the case of `CC(=O)Nc1ccc(S(=O)(=O)NC2(C(F)(F)F)C(=O)Nc3c2c(=O)[nH]c(=O)n3Cc2ccccc2)cc1` (configuration not stated), the inhibition was -2.93% (inactive).
In the case of `CN1CCN(c2ccc(NC(=O)c3ccc4c(c3)[nH]c(=O)n4Cc3ccc(F)cc3)cc2)CC1`, the inhibition is -1.72% (inactive).
For `Cn1ccc(=Nc2ccc(NC(=O)c3ccc(N=c4ccn(C)c5ccc([N+](=O)[O-])cc45)cc3)cc2)cc1` the value was -0.904% (inactive).
Take `COc1ccc(CN(C)C(=O)c2cc(-c3ccc(C)cc3C)nc3ccccc23)c(OC)c1OC`: the inhibition was -8.91% (inactive).
For the compound `Cc1ccc(NC(=O)OCCNC(=O)c2ccncc2)cc1`, the inhibition is 47.9% (inactive).
For `COc1ccc(CCNC(=O)CSCc2ccc(Br)cc2)cc1OC`, the inhibition was -18.8% (inactive).
Consider `COc1ccc(-c2cn(-c3ccc(OC)cc3)c(=S)[nH]2)cc1`, for which the inhibition was 38.6% (inactive).
With `COc1ccc(N(Cc2ccccc2)S(=O)(=O)c2cccc(C(=O)O)c2)cc1`, the inhibition was -12.2% (inactive).
In the case of `CN(c1ccccc1)S(=O)(=O)c1cccc(NC(=O)Cc2c(F)cccc2Cl)c1`, the inhibition is -0.293% (inactive).
In the case of `CCOC(=O)c1c(NC(=O)CSc2nccc(=O)[nH]2)sc(C)c1C` it was -11.1% (inactive); in that of `Oc1ccc(Br)cc1C=Nc1ccc2[nH]ncc2c1`, -11.4% (inactive); in that of `O=C(CSc1ncccn1)N1CCCC1`, 15.5% (inactive).
For `O=c1[nH]cccc1-c1nc2ccccc2n1Cc1ccc(Cl)cc1`, the inhibition was -20.4% (inactive).
On to `CC1=C(C(=O)Nc2ccccc2)SCCO1`, for which the inhibition was 52.1% (active).
In the case of `C/C(=N/NC(=O)c1ccncc1)c1ccc2c(c1)OCO2`, the inhibition is 1.65% (inactive).
Take `Nc1ccc2nn(-c3ccc(Cl)cc3)nc2c1`: the inhibition is 99% (active).
In the case of `COc1ccc(C(=O)/C=C/Nc2ccccn2)cc1` it was -2.27% (inactive); in that of `O=C(NC(=O)N1CCOCC1)c1ccccc1`, 6.72% (inactive).
In the case of `Cc1nnc(SCc2cccc(Cl)c2)n(N)c1=O`, the inhibition is -4.93% (inactive).
In the case of `COc1ccc(N2CC(C(=O)N[C@@H](C)C(=O)N3CCCCC3)CC2=O)cc1` (some centres not stated) it was -4.4% (inactive); in that of `CC(=O)Oc1cc2c(C(=O)NCCN3CCOCC3)c(C)oc2c2ccccc12`, 44.7% (active); in that of `CC(C)(C)OC(=O)NC(Cc1ccccc1)C(=O)NC(CSC1CCCCO1)C(=O)NN` (configuration not stated), -14.3% (inactive).
In the case of `Cc1nc2ccc(NC(=S)N3CCC(C)CC3)cc2nc1C`, the inhibition was 33.9% (active).
With `O=S(=O)(NCCc1ccncc1)c1ccccc1`, the inhibition is -5.04% (inactive).
Turning to `CS(=O)(=O)c1ccc(-c2nnn(CC(=O)Nc3ccc4c(c3)OCCO4)n2)cc1`, the inhibition was 20.6% (inactive).
Consider `COC(=O)Cc1ccc(Oc2ncc(C(F)(F)F)cc2Cl)cc1`, for which the inhibition is 26.3% (inactive).
In the case of `Cc1[nH]n(-c2ccc([N+](=O)[O-])cc2)c(=O)c1C=NCCN1CCN(C(=O)c2ccccc2F)CC1` it was -12.7% (inactive); in that of `COc1ccc(C(=O)N/N=C(\C)CC(=O)Nc2ccc(Cl)cn2)cc1`, 97.1% (active); in that of `CN(C(=O)CCn1c(=S)oc2ccccc21)C1CCCCC1`, -6.3% (inactive).
For `O=C(CN1CCN(Cc2ccccc2)CC1)Nc1ccc(F)c(F)c1`, the inhibition was 14.5% (inactive).
Take `CC[C@H](C)[C@H](NC(=O)[C@@H](N)CCC(=O)O)C(=O)N[C@@H](CC(C)C)C(=O)N[C@@H](CC(=O)O)C(=O)N[C@H](C(=O)N1CCC[C@H]1C(=O)N[C@@H](CO)C(=O)N[C@H](C(=O)O)[C@@H](C)O)C(C)C`: the inhibition is -4.46% (inactive).
Take `COc1ccc(N(CC(=O)N2CCOCC2)S(=O)(=O)c2ccccc2)cc1Cl`: the inhibition is -9.7% (inactive).
